Bioassay records: PubChem, National Center for Advancing Translational Sciences (NCATS)
D1 antag – human D1 dopamine receptor antagonism; P21728; HEK293 TREx D1 cells, calcium flux, dopamine EC80; active compounds read low; activity change, negative = inhibition, % at 10 µM; 360,000 compounds, 3.2% hits; in the data active = activity change below about -30%; also: % is scaled to controls: 0 for no effect and ±100 for the full control effect
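Cells carrying a force-coupled, tetracycline-inducible human D1 receptor report calcium flux. Each well gets a 10 s baseline, compound with 180 s monitoring, then an EC80 dopamine stimulus with a second 180 s kinetic read.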
USP1-UAF1 inh – blocks the human USP1/UAF1 deubiquitinase complex. O94782. recombinant USP1/UAF1, Ub-Rhodamine cleavage fluorescence. Potency, µM (titrated, usually from 57.1 µM), for the others: at the highest dose activity change, negative = inhibition, actives largely listed as inhibitors. 390,000 compounds, 0.23% hits. AID 743255; active = well fitted inhibition curve with a large enough effect; inconclusive = small, poorly fitted or top-dose-only effect; inactive = no such curve, though single readings can be large or run the other way; also: potency is read from the fitted curve at half-maximal effect; % is scaled to controls: 0 for no effect and ±100 for the full control effect; nearly all actives have a fitted effect of over 60% in size
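USP1/UAF1 complex at 1 nM was preincubated with compound for 15 min at room temperature, then Ub-Rho substrate (150nM final) was added. Fluorescence (480/540 nm) was read kinetically, 6 reads every 60 seconds.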
D1 ag – agonists of human D1 dopamine receptor | AID 504660 | activation, % at 2 µM | 360,000 compounds, 1% hits | P21728 | HEK293 T-REx D1 cells, calcium flux, agonist mode; also: 0% is about no effect
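Inducible HEK293 T-REx D1 cells, force-coupled to calcium signalling, were plated at 4000 cells/well with tetracycline and held overnight at 30 C. After no-wash calcium dye loading, compound-evoked calcium rise over 180 s flagged agonists.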
D1 PAM – potentiators of human D1 dopamine receptor | P21728 | HEK293 TREx D1 cells, calcium flux, dopamine EC20 potentiation | potentiation, % at 10 µM | 360,000 compounds, 0.036% hits; in the data active = potentiation above about 30%; also: 0% is about no effect
TRHR ag – TRH receptor (human) agonism. activation, % at 2 µM. TRHR cells, calcium flux fluo-8, FDSS agonist mode. 360,000 compounds, 0.18% hits. P34981; also: 0% is about no effect
Target sequence (P34981 whole entry, looked up): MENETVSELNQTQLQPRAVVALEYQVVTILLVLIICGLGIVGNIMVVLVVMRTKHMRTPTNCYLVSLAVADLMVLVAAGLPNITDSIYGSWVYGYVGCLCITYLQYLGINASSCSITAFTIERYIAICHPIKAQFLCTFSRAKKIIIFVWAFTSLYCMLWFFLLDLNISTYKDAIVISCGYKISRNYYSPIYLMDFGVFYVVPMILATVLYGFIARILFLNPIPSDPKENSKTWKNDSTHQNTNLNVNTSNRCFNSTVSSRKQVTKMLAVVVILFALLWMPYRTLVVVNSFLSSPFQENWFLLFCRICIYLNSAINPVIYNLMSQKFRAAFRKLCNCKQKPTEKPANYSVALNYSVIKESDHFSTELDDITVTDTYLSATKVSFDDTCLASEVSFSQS
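Fluo-8-loaded TRHR cells; 10 s baseline, compound added, kinetic Ca2+ fluorescence read 1/s, agonist mode.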
TRHR PAM – allosterically enhances the human TRH receptor. P34981. TRHR cells, fluo-8 calcium fluorescence, EC20 TRH enhancement. enhancement, % at 2 µM. 360,000 compounds, 0.66% hits; in the data active = enhancement above about 30%; also: 0% is about no effect
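TRHR-expressing cells loaded with fluo-8 calcium dye were read kinetically (ex 480/em 530) during compound addition, then stimulated with an EC20 of TRH (10 nM final). Enhancement of the Gq-mediated intracellular calcium response was scored.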
* marks the source's active call; other numbers are inactive results; ! = repeats disagree. An excerpt weighted towards active compounds, which were near 4.4% of everything screened. Rule as the data show it, unless noted: active = activation above about 30%; inactive = the rest.

For O=C(NC1CCCc2c1cnn2-c1ccc(F)cc1F)c1csnn1 (centres undefined) the results were D1 antag -31*, USP1-UAF1 inh -17%, D1 ag 2, D1 PAM -2, TRHR ag -1 and TRHR PAM -4.
Cc1nnnn1/C(=C\c1ccccc1)C(=O)OCC(=O)NC(C)(C)C was read as D1 antag 20, USP1-UAF1 inh -12%, D1 ag 2, D1 PAM -4, TRHR ag 0 and TRHR PAM 33*.
For COc1ccc(NS(=O)(=O)c2ccc(OCC(=O)N3CCOCC3)cc2)cc1 the results were D1 antag -7, USP1-UAF1 inh -14%, D1 ag 10, D1 PAM -1, TRHR ag 1 and TRHR PAM -8.
`CC1(C)CC(=O)c2cc(-c3nc(-c4ccc(F)cc4)cs3)c(=O)[nH]c2C1` gave D1 antag -2, USP1-UAF1 inh -2%, D1 ag 1, D1 PAM 1, TRHR ag 1 and TRHR PAM -2.
`Cc1ccc(NC(=O)C(=O)NCc2ccco2)cc1` gave D1 antag -31*, USP1-UAF1 inh -13%, D1 ag -3, D1 PAM -2, TRHR ag -1 and TRHR PAM -4.
CCc1ccccc1NC(=O)[C@H](Cc1ccccc1)N1Cc2ccccc2C1=O was read as D1 antag -5, USP1-UAF1 inh -22%, D1 ag 3, D1 PAM -1, TRHR ag 0 and TRHR PAM 4.
O=C1CCCc2cc(S(=O)(=O)NCC3CCC(C(=O)NCc4ccccc4Cl)CC3)ccc2N1 (centres undefined) was read as D1 antag 22, USP1-UAF1 inh -25%, D1 ag 1, D1 PAM -4, TRHR ag 0 and TRHR PAM -6.
Screening CCOc1ccc(C(=O)N/N=C(\c2ccccc2)c2ccccn2)cc1 returned D1 antag -33*, USP1-UAF1 inh -4%, D1 ag 2, D1 PAM -5, TRHR ag -1 and TRHR PAM -2.
For CCc1cc(OCCCCNCc2ccccc2)ccc1Cl the results were D1 antag -1, USP1-UAF1 inh -10%, D1 ag 51*, D1 PAM 9, TRHR ag 0 and TRHR PAM -5.
`Cn1nc(C(F)(F)F)c(-c2ccc(F)cc2)c1NC(=O)Nc1ccc(F)cc1` gave D1 antag -67*, USP1-UAF1 inh -5%, D1 ag 31*, D1 PAM -12, TRHR ag 2 and TRHR PAM 2.
CCOc1ccc(N2CC(C(=O)Nc3ccc(S(=O)(=O)Nc4ncccn4)cc3)CC2=O)cc1 (centres undefined) was read as USP1-UAF1 inh -1%, D1 ag -2, D1 PAM -1, TRHR ag 0 and TRHR PAM 32*.
Screening COc1ccccc1CNC(=O)CN(C)S(=O)(=O)c1ccc2c(c1)n(C)c(=O)c(=O)n2C returned D1 antag 7, USP1-UAF1 inh -24%, D1 ag 1, D1 PAM 6, TRHR ag 0 and TRHR PAM 3.
For Cn1c(SCc2ccccc2)nccc1=O the results were USP1-UAF1 inh -19%.
`CC(CC(=O)NCc1ccc(Cl)cc1)c1ccccc1` (centres undefined) gave D1 antag 2, USP1-UAF1 inh -7%, D1 ag 2, D1 PAM -5, TRHR ag 0 and TRHR PAM 34*.
`CCOc1cccc(Oc2ncccc2C(=O)/C(C#N)=C/N(C)C)c1` gave D1 antag -38*, USP1-UAF1 inh -17%, D1 ag 3, D1 PAM -3, TRHR ag 0 and TRHR PAM -4.
`COc1ccc(CNCCC(c2ccc(OC(C)C)cc2)c2ccccc2OC)cc1OC` (centres undefined) gave D1 antag 40, USP1-UAF1 inh -22%, D1 ag 16, D1 PAM 9, TRHR ag 7 and TRHR PAM 1.
For Cc1c(-c2nc3ccccc3[nH]2)cnn1C the results were D1 antag -30*, USP1-UAF1 inh -21%, D1 ag 1, D1 PAM -2, TRHR ag 0 and TRHR PAM 13.
`COC(=O)c1ccc(Nc2nnc(-c3ccc(C)c(S(=O)(=O)N4CCN(C)CC4)c3)c3ccccc23)cc1` gave D1 antag -7, USP1-UAF1 inh 10%, D1 ag -2, D1 PAM 0, TRHR ag 0 and TRHR PAM 4.
`COc1ccc(OC)c(/C=C2\N=C(c3ccccc3)OC2=O)c1` gave D1 antag -5, USP1-UAF1 inh inconclusive, D1 ag 74*, D1 PAM -6, TRHR ag 11 and TRHR PAM -5.
For CCOc1ccc(C(=O)Nc2ccc(C(=O)OCc3cc(=O)n4ccsc4n3)cc2)cc1 the results were D1 antag -8, USP1-UAF1 inh inconclusive, D1 ag -1, D1 PAM 0, TRHR ag 1 and TRHR PAM 1.
`Cc1cc(-c2cccc(Br)c2)c(C#N)c(N)n1` gave D1 antag 6, USP1-UAF1 inh -1%, D1 ag 2, D1 PAM -8, TRHR ag -1 and TRHR PAM 2.
Screening CCC(=O)c1ccc(OCC(=O)OCC(=O)N2CCCc3ccccc32)cc1 returned D1 antag -28, USP1-UAF1 inh -20%, D1 ag 12, D1 PAM -7, TRHR ag 1 and TRHR PAM 5.
Screening COc1ccc(C2=C/C(=C/c3cccnc3)C(=O)O2)cc1OC returned D1 antag -21, USP1-UAF1 inh -20%, D1 ag 60*, D1 PAM -12, TRHR ag 45* and TRHR PAM 2.
`COC(=O)c1ccc(Cn2nnc3c(=O)[nH]c(C4CCN(S(=O)(=O)c5ccc(F)cc5)CC4)nc32)cc1` gave D1 antag -14, USP1-UAF1 inh -13%, D1 ag 3, D1 PAM -2, TRHR ag 0 and TRHR PAM -4.
Screening CCOC(=O)N1CCN(c2ccc(S(=O)(=O)N(Cc3ccccc3)Cc3ccccc3)cn2)CC1 returned D1 antag -31*, USP1-UAF1 inh -23%, D1 ag 27, D1 PAM -6, TRHR ag 4 and TRHR PAM 1.
